Screening results: PubChem BioAssay, National Center for Advancing Translational Sciences (NCATS)
Hits are enriched below; roughly 7.9% of the tested compounds scored in any of these assays.
Marburg entry inh – blocks Marburg virus binding to or entry into cells; Marburg virus pseudotyped entry inhibition, cell reporter; Potency, µM (series often up to 37.8 µM), without a hit: at the highest dose activity change, negative = inhibition, hits mostly inhibitors; 300,000 compounds, 1.8% hits; AID 540276; calls by dose curve; tested in HEK293 cells; note: potency is the fitted concentration of half-maximal effect
LASV entry inh – inhibitors of Lassa virus binding or cell entry | Lassa virus pseudotype entry inhibition, cell reporter | Potency, µM (doses to about 37.9 µM), for the others: at the top dose activity change, negative = inhibition, most hits filed as inhibitors | 300,000 compounds, 1.2% hits | AID 540256; calls by dose curve; tested in HEK293 cells; note: potency is the fitted concentration of half-maximal effect; nearly all actives have a fitted effect of over 50% in size
FMDV inh – blocks foot and mouth disease virus. AID 1159524. FMDV antiviral cell-based qHTS. Potency, µM (doses to about 57.9 µM), for inactives: top-dose activity change, negative = inhibition, hits mostly inhibitors. 410,000 compounds, 1.2% hits; calls by dose curve; tested in HEK293T cells; note: read-out not given here; potency is the fitted concentration of half-maximal effect; nearly all actives have a fitted effect of over 45% in size
HCV inh – blocks hepatitis C virus; Huh7.5.1 HCVcc-Cre infection, luciferase reporter, 44 h; Potency, µM (top dose mostly 41.8 µM), for inactives: top-dose activity change, negative = inhibition, most hits filed as inhibitors; 340,000 compounds, 3.4% hits; active = well fitted inhibition curve with a large enough effect; inconclusive = small, poorly fitted or top-dose-only effect, or another doubt; inactive = no such curve, though single readings can be large or run the other way; note: potency is the fitted concentration of half-maximal effect
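Cells (1,000/well) were plated 4 h before compound, then infected with HCVcc-Cre virus (~0.5 moi). After 44 h further culture, infection was read as luciferase luminescence following a 15 min substrate incubation at room temperature.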
HCMV inh – inhibitors of human cytomegalovirus | activity change, negative = inhibition, % at 57.5 µM | HFF cells, HCMV-luciferase reporter, 72 h; active compounds read low | 410,000 compounds, 4.5% hits | AID 1259415; in the data active = activity change below about -60%; inconclusive = no clear call, values can overlap the other calls; inactive = above about -39%
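Luciferase read-out from HCMV-luciferase-infected HFFs (MOI 1 PFU/cell) 72 h post infection at 37C; compounds added after 16 h cell attachment; activity normalized between buffer-only basal and Salinomycin (10uM) inhibitor controls.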
* = called active by the depositor; ? = inconclusive; · = no result shown; [ ] = remark or other dose. % is set by controls: 0 for no effect and ±100 for the full control effect.

SMILES | Marburg entry inh | LASV entry inh | FMDV inh | HCV inh | HCMV inh
CN(C)c1ccc(N=Cc2nc(-c3ccccc3)oc2O)cc1 | 24.8% | -2.3% | 14.1% | -23.1% | 34.0
CCOC(=O)/C(C#N)=N/Nc1c(C)n(C)n(-c2ccccc2)c1=O | 7.4%[46.1 µM] | -25.1%[46.1 µM] | -4.5% | 10.8% | 3.5
CC1CCCC(C)N1CC(O)COCc1ccccc1 (stereo not drawn) | 6.31µM* | -28.9%[46.1 µM] | -14.4% | 8.4% | ?
Cc1nc2cc(OC(=O)N(C)Cc3cccc(-c4ccncc4)c3)ccc2s1 | · | · | 28.2µM* | · | ·
O=[N+]([O-])c1ccc(-c2ccc(/C=N/Nc3nc(NCc4ccccc4)nc(N4CCOCC4)n3)o2)cc1 | 10µM* | 7.6%[46.1 µM] | -13.1% | ? | -88.1*
Cc1cc(NC(=O)c2cccn2-c2nnc(N3CCCCC3)s2)ccc1Br | · | -2.9%[46.1 µM] | -1.5% | · | 0.0
O=C(c1cc(-c2ccccc2)nc2ccccc12)N1CCCc2ccccc21 | ? | -11.0% | -6.6% | 0.7% | -62.7*
COc1cc2c(cc1NC(=O)c1cccc(S(=O)(=O)N(C)C)c1)oc1ccccc12 | ? | -36.8% | 21.2% | 1.41µM* | -22.9
O=C(CN(c1ccccc1Cl)S(=O)(=O)c1ccccc1)N/N=C/c1ccccc1C(=O)O | 1.4%[46.1 µM] | 0.1% | 7.1% | 16.6% | -63.2*
COc1cc(S(=O)(=O)Nc2ccccc2C)ccc1NC(=O)c1ccncc1 | -11.9%[46.1 µM] | -16.2% | 52.0% | -23.1% | -71.6*
Cc1ccc(-c2cc(C(=O)N3CCC(C)CC3)c3ccccc3n2)cc1 | · | · | 26.7% | ? | -71.5*
COc1ccc(CCNC(=O)CCc2c(C)nc3nc(C)nn3c2C)cc1OC | 2.9%[46.1 µM] | 11.8%[46.1 µM] | 7.2% | · | 1.9
NC(=O)CN1C(=O)C(O)(CC(=O)/C=C\C=C\c2ccccc2)c2ccccc21 (stereo not drawn) | -39.5% | -10.3% | 0.0% | 7.0% | -69.6*
COc1cccc(NC(=O)CN(c2cccc(OC)c2)S(C)(=O)=O)c1 | -10.5%[46.1 µM] | 6.9% | -2.7% | 19.1% | -19.7
Cc1csc(NC(=O)c2ccc(Cn3nc(C)c(Br)c3C)o2)n1 | ? | 11.2µM* | 22.4µM* | 10µM* | -15.7
CCN(CC)CCNC(=O)c1ccc2c(=O)n(C3CCCC3)c(=S)[nH]c2c1 | 8.2µM* | ? | -10.2% | ? | 10.5
CCOC(=O)C(Cc1ccccc1)C(=O)c1ccco1 (stereo not drawn) | · | · | 3.5% | 5.4% | -0.3
CNc1nc2cnc(Nc3ccc(F)cc3)cc2n1-c1cccc(C(F)(F)F)c1 | · | · | · | · | 3.7
CC(=O)c1ccccc1NC(C(=O)Nc1c(C)cccc1C)C1CC1 (stereo not drawn) | · | · | · | · | 3.9
CCCCCCc1cc2cc(S(=O)(=O)c3ccc(C)cc3)c(=O)oc2cc1O | 11.5% | 13.8% | -21.9% | 10.7% | 25.0
CC(=O)N1CCC[C@H]1C(=O)NCC1Cc2cc(C)cc(-c3ccc(Cl)cc3)c2O1 (stereo partly drawn) | · | · | -3.7% | · | ·
COc1ccc(CNc2ncnc3sccc23)cc1 | ? | -29.0% | ? | ? | -73.5*
Cc1ccc(/C=N/NC(=O)c2ccc3nc[nH]c3c2)o1 | -6.0%[46.1 µM] | 3.6%[46.1 µM] | -11.5% | 11.8% | -60.4*
Cc1nn(CCCC(=O)NCCc2ccccc2)c(=O)c2nccn12 | · | · | 2.7% | 18.6% | -98.0*
COc1ccc(NS(=O)(=O)c2ccc(C)c(NC(=O)CN3C(=O)NC4(CCCC4)C3=O)c2)cc1 | · | · | 36.3% | -2.0% | -66.3*
CCOc1ccc(Nc2nc(C)c(NC(=O)c3ccc(C)cc3)c(Nc3ccc(OCC)cc3)n2)cc1 | ? | 3.8%[46.1 µM] | -22.8% | · | 0.3
N#CC(C#N)=C1NC2(CCCCC2)Cc2ccccc21 | · | · | -20.7% | -14.5% | -8.2
CCOC(=O)[C@]12CCC=C1N(Cc1cccc3ccccc13)C(=O)[C@H](CC(=O)N1CCCC1)C2 | · | · | -17.0% | · | -8.4
Cc1ccc(S(=O)(=O)CC(=O)Nc2nc(C(C)(C)C)cs2)cc1 | 2.1% | 3.66µM* | -22.8% | 2.2% | 13.9
CC(C)Cc1nc(N2CCN(C(=O)C(C)C)CC2)c(C#N)c2c1CCC2 | ? | ? | ? | -22.5% | -32.7
